# Laboratory results published in PubChem BioAssay (NCATS).
# Records with an inconclusive call do not appear. A call without a number means that no potency is given here. A number with no mark means an inactive call. The source made the active and inactive calls. The call rests on the fitted dose curve; in most records, active means well fitted cell-killing curve with a large enough effect; inconclusive means small, poorly fitted or top-dose-only effect, or effect the other way; inactive means no such curve, though single readings can be large or run the other way.
# Assay: Viability qHTS for spleen associated tyrosine kinase inhibitor (SYKi) naive MV4-11 cells (AID 1963823); further: nearly all actives have a fitted effect of over 40% in size
# Procedure, shortened: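 qHTS, SYK inhibitor-naive MV4-11; 500 cells/well; 72 hr compound exposure, 37 C; CellTiter-Glo added, 10 min RT; luminescence read.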
SMILES,Potency,viability (% of control)
CCNC(=O)[C@@H]1CCCN1C(=O)[C@H](CCCN=C(N)N)NC(=O)[C@H](CC(C)C)NC(=O)[C@@H](CC(C)C)NC(=O)[C@H](Cc1ccc(O)cc1)NC(=O)[C@H](CO)NC(=O)[C@H](Cc1c[nH]c2ccccc12)NC(=O)[C@H](Cc1cnc[nH]1)NC(=O)[C@@H]1CCC(=O)N1,inactive,–
Cc1ncc([N+](=O)[O-])n1C[C@H](O)CN1CCOCC1,inactive,–
C/C=C(/C)C(=O)OC1C2OC2C2(CO2)C2C3OC(=O)C(C)C3CCC12C (configuration not stated),inactive,–
CC#CCn1c(N2CCCC(N)C2)nc2c1c(=O)n(Cc1nc(C)c3ccccc3n1)c(=O)n2C (configuration not stated),inactive,–
CN(CCOc1ccc(C[C@H](Nc2ccccc2C(=O)c2ccccc2)C(=O)O)cc1)c1ccccn1,inactive,–
C=CC(C)(CC/C=C(\C)C(=O)OC[C@H]1O[C@@H](OC(C)(C=C)CC/C=C(\C)C(=O)O[C@H]2[C@H](O)[C@@H](O)[C@H](OC(C)(C=C)CC/C=C(\C)C(=O)O)O[C@@H]2CO)[C@H](O)[C@@H](O)[C@@H]1O)O[C@@H]1O[C@H](CO)[C@@H](O)[C@H](O)[C@H]1O (some centres not stated),–,81.1% [at 9.25 µM]
C[C@@H]1O[C@@H](O[C@@H]2[C@@H](O)[C@@H](O[C@]3(CO)O[C@H](CO)[C@@H](O)[C@@H]3OC(=O)/C=C/c3ccc(O)cc3)O[C@H](CO)[C@H]2OC(=O)/C=C/c2ccc(O)cc2)[C@H](O)[C@H](O)[C@H]1O[C@@H]1O[C@@H](C)[C@H](O[C@@H]2OC[C@](O)(CO)[C@H]2O)[C@@H](O)[C@H]1O,–,90% [at 9.25 µM]
